This is part of a sample that, as a whole, favours compounds with a hit. Of some 83,000 tested, about 20% had one in any assay.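 Interpretation: 100, growth as untreated; towards 0, rising growth inhibition; 0, no net growth; 0 to -100, cell death. Compounds scoring below 10 were considered active.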 Active and inactive are the calls of the source.

For the assay, the system named is SNB-75 CNS. The experiment in a line: NCI-60 one-dose screen, 48 h (100 = growth as untreated, 0 = no growth, -100 = all killed). The note with it: 10 µM unless noted.
For the compound `CCN(CC)CC#CCOC(=O)[C@]1(C)CCC[C@]2(C)[C@H]3C[C@H]4C(C(C)C)=C[C@]3(CC[C@H]21)[C@@H]1C(=O)CCC(=O)[C@@H]14`, the growth was 55.4% (inactive). The figure for `CN1CCN(CC#CCOC(=O)CNC(=O)[C@]23CCC(C)(C)C[C@H]2C2=CC[C@@H]4[C@@]5(C)CC[C@H](O)C(C)(C)[C@@H]5CC[C@@]4(C)[C@]2(C)CC3)CC1` is 80.9% (inactive); for `Nc1cc(N)c(S(=O)(=O)O)cc1N=Nc1cc([N+](=O)[O-])ccc1O` it is 88.7% (inactive); for `COc1ccc2c(c1)Oc1nc(N)c(C#N)c(N)c1C2Sc1ccc(SC)cc1` (stereo not drawn) it is 34.2% (inactive). For the compound `CO[C@@]12C=C[C@@]34CCC(=O)N3c3ccccc3[C@@H](O1)C4C2`, the growth is 90.5% (inactive).

Consider `COc1cc(NC(=O)Nc2cnc(Nc3ccc(N4CCOCC4)cc3)nc2Oc2ccc(F)cc2)cc(OC)c1`, for which the growth was 100% (inactive).

Consider `C/C(=N/Nc1nc2ccccc2n1C)c1ccccn1`, for which the growth was 28% (inactive). The figure for `Cc1cccc(C)c1NC(=O)CN(CC(C)C)CC(O)COc1ccccc1` (stereo not drawn) is 86.6% (inactive); for `COC(=O)c1ccc2c(c1)NC(=O)[C@@H]1CCCN21` it is 83.1% (inactive). The figure for `O=C1c2ccccc2C(=O)c2c1oc1c2c(=O)[nH]c2ccc(Cl)cc21` is -9.01% (active); for `COc1cc(NC(=O)Nc2cnc(Nc3ccc(N4CCOCC4)cc3)nc2Oc2ccc(C(F)(F)F)cc2)cc(OC)c1` it is 84.4% (inactive).

Regarding `COc1ccc(C(=O)c2cc(F)c(F)c(OC)c2F)cc1OC(=O)CCl`, the growth was 42.9% (inactive). With `Nc1c(C(=O)Nc2cccc3ccccc23)sc2nc3c(cc12)CCCCC3`, the growth was 19.4% (inactive). `O=c1[nH]c2ccccc2cc1-c1nc2ccncc2[nH]1`: the growth is 58.3% (inactive). Consider `C=C1C(=O)O[C@H]2[C@H]1CC/C(COC(=O)NCc1nc3ccccc3[nH]1)=C\CC[C@@]1(C)O[C@@H]21`, for which the growth is 91.9% (inactive). The figure for `Cc1cccc(C)c1NCc1nnc(-c2ccco2)o1` is 85.5% (inactive); for `Nc1c(C(=O)Nc2ccccn2)sc2nc3c(cc12)CCCC3` it is 38.1% (inactive); for `Cc1c(Cl)cccc1NC(=O)c1sc2nc3c(cc2c1N)CCCCC3` it is 9.95% (active). Turning to `CCSc1nc(Cl)c(C#N)c(-c2ccc(F)cc2)n1`, the growth was 80.3% (inactive).

For the compound `CCc1n(Cc2ccc3ccccc3c2)c2ccccc2[n+]1Cc1ccc2ccccc2c1`, the growth was 59% (inactive).

With `NC(=O)CN1C(=O)c2ccccc2C1=O`, the growth was 86.4% (inactive). With `O=C1C(=O)c2c(nc3ccc(C(F)(F)F)cn23)-c2ccccc21`, the growth is -97% (active).

For `COc1cccc(NC(=O)Nc2ccc(Nc3ncnc4[nH]c(C)c(C)c34)cc2)c1`, the growth is 82.2% (inactive). `NC(=O)c1ccc2nc3c(n2c1)C(=O)C(=O)c1ccccc1-3`: the growth was -95% (active). `O=C(O)c1cc(N=Nc2ccc(-c3ccc(N=Nc4c(S(=O)(=O)O)cc5ccc(Nc6ccccc6)cc5c4O)cc3)cc2)ccc1O`: the growth is 85.2% (inactive). Take `C=C1C(=O)O[C@H]2[C@H]1CCC(/C=N/c1ncc(Br)cc1N)=C\CC[C@@]1(C)O[C@@H]21`: the growth is 85.3% (inactive). For `Cc1nc2sc(C(=O)Nc3ccccc3Cl)c(N)c2cc1C(C)O` (stereo not drawn), the growth was 72.8% (inactive).

`COc1ccc(/C=C/C(=O)c2ccc(NC(=O)CSc3nnc(-c4ccc(OC)c(OC)c4)n3-c3ccccc3)cc2)cc1`: the growth is 63.3% (inactive).

Take `O=c1c2ccccc2n(CC(O)CN2CCCC2)c2c(Br)cccc12` (stereo not drawn): the growth is 79% (inactive). For `O=C(CCCCCCCCC(=O)Nc1cccc(C2=NCCN2)c1)Nc1cccc(C2=NCCN2)c1`, the growth is 110% (inactive). For `Cc1ccc(C(=O)/C(=C/c2ccc([N+](=O)[O-])cc2)S(=O)Cc2ccccc2)cc1` (stereo not drawn), the growth is 43.4% (inactive). Turning to `COc1ccc(-c2nc(C#N)c(NCC(c3ccc(Cl)cc3)N3CCCCC3)o2)cc1` (stereo not drawn), the growth is 91% (inactive). Turning to `O=C1CC(c2ccc(O)c(O)c2)Oc2cc(O)c([C@@H]3O[C@H](CO)[C@@H](O)[C@H](O)[C@H]3O)c(O)c21` (stereo partly drawn), the growth was 102% (inactive). With `CCCn1c2cc(OCc3cn(-c4ccc(Cl)cc4)nn3)ccc2c2ccnc(C)c21`, the growth was 92.5% (inactive). With `COc1ccccc1C(=O)/C=C/c1cc2cccc(OC)c2[nH]c1=O` the figure was 34.3% (inactive); with `O=[N+]([O-])c1ccc(N=Nc2c(O)c(N=Nc3cc([N+](=O)[O-])cc([N+](=O)[O-])c3O)cc(N=Nc3cc(S(=O)(=O)O)cc4cc(S(=O)(=O)O)cc(O)c34)c2O)cc1`, 91.1% (inactive); with `COc1cc(N=Nc2cc(S(=O)(=O)O)cc3cc(S(=O)(=O)O)cc(O)c23)c(C)cc1N=Nc1c(S(=O)(=O)O)cc2cc(Nc3ccccc3)ccc2c1O`, 91.1% (inactive). `C=C1C(=O)O[C@H]2[C@H]1CC/C(COC(=O)/C=C/c1cccnc1)=C\CC[C@@]1(C)O[C@@H]21`: the growth is 72.2% (inactive).

(Values after PubChem BioAssay (NCI).)
